{"source": "PubChem BioAssay AID743318", "about": "(Broad Institute, 2014)", "note": "Results with a measured potency or affinity are listed apart. Activity calls are given as the source filed them.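 How the source made its calls: active means cytotoxic signal drop whose half-maximal concentration is at most twice the top valid dose; inconclusive means flat drop between 30% and 70%, or poor fit; inactive means the rest.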"}
{"experiment": "loss of A549 viability via ATP – cell-based, plate reader, dry powder, set 7, cytotoxicity control, dose response (AID 743318)", "settings": "CellTiter-Glo ATP luminescence, 72 h; series mostly up to 26 µM"}
{"smiles": "S=c1[nH]c2ccccc2n1CCOc1ccccc1Cl", "outcome": "inactive"}
{"smiles": "Cc1ccc(OCCn2c(=S)[nH]c3ccccc32)cc1", "outcome": "inactive"}
{"smiles": "Fc1ccc2[nH]c(=S)n(CCOc3ccccc3)c2c1", "outcome": "inactive"}
{"smiles": "Cc1ccc(OCCn2cnc3ccccc32)cc1", "outcome": "inactive"}
{"smiles": "Cc1ccc(OCCn2c(=S)[nH]c3ccccc32)c(C(C)C)c1", "outcome": "inactive"}
{"smiles": "Cc1cccc(OCCn2c(=S)[nH]c3ccccc32)c1C", "outcome": "inactive"}
{"smiles": "CC(C)(C)c1ccc(OCCn2cnc3ccccc32)cc1", "outcome": "inactive"}
{"smiles": "Cc1ccc(C)c(OCCn2c(=S)[nH]c3ccccc32)c1", "outcome": "inactive"}
{"smiles": "CC(C)(C)c1ccc(OCCn2c(=S)[nH]c3ccccc32)cc1", "outcome": "inactive"}
{"smiles": "Cc1ccc(OCCn2cnc3ccccc32)c(C(C)C)c1", "outcome": "inactive"}
{"smiles": "S=c1[nH]c2ccccc2n1CCOc1ccc(Cl)cc1", "outcome": "inactive"}
{"smiles": "S=c1[nH]c2ccccc2n1CCOc1ccccc1", "outcome": "inactive"}
{"smiles": "Cc1cccc2[nH]c(=S)n(CCOc3ccccc3)c12", "outcome": "inactive"}
{"smiles": "Cc1ccc(C(C)C)c(OCCn2c(=S)[nH]c3cccc(C)c32)c1", "outcome": "inactive"}
{"smiles": "COc1ccccc1OCCn1c(=S)[nH]c2ccccc21", "outcome": "inactive"}
{"smiles": "Cc1ccc(C(C)C)c(OCCn2c(=S)[nH]c3ccc(F)cc32)c1", "outcome": "inactive"}
{"smiles": "COc1ccc(OCCn2c(=S)[nH]c3ccccc32)cc1", "outcome": "inactive"}
{"smiles": "COc1cccc(OCCn2c(=S)[nH]c3ccccc32)c1", "outcome": "inactive"}
{"smiles": "Cc1ccc(C(C)C)c(OCCn2c(=S)[nH]c3ccccc32)c1", "outcome": "inactive"}
{"smiles": "S=c1[nH]c2cc(Cl)ccc2n1CCOc1ccccc1", "outcome": "inactive"}
{"smiles": "CC(C)c1ccccc1NCCn1c(=S)[nH]c2ccccc21", "outcome": "inactive"}
{"smiles": "Cc1cccc(OCCn2c(=S)[nH]c3ccc(C(F)(F)F)cc32)c1", "outcome": "inactive"}
{"smiles": "Cc1ccc(C(C)C)c(OCCn2c(=S)[nH]c3ccc(Cl)cc32)c1", "outcome": "inactive"}
{"smiles": "CC(C)c1ccc(OCCn2c(=S)[nH]c3ccccc32)cc1", "outcome": "inactive"}
{"smiles": "Cc1ccc(C(C)C)c(OCCn2c(=S)[nH]c3c(Cl)cccc32)c1", "outcome": "inactive"}
